{"source": "PubChem BioAssay", "note": "Calls of active or inactive are those of the source.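 Rule for the calls, unless noted: active = hit in primary screen, with calcium signal over 5 SD above buffer well mean in both duplicates; inactive = the rest.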", "data": [{"assay": "calcium flux activation in mu-opioid HEK293 cells, confirmation, counter-screen for TRPC4 activator project, cell-based, HEK293 mu-opioid receptor line (AID 449723);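 note: counter screen cells carry the mu-opioid receptor alone and lack TRPC4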", "settings": "Fluo-4 calcium fluorescence, at 10 µM", "values": [{"smiles": "CC(C)C(NC(=O)c1ccc(C(C)(C)C)cc1)C(=O)NCC(c1ccccc1)N(C)C", "note": "(stereo not drawn)", "outcome": "inactive"}, {"smiles": "CN(C)CCCN(C(=O)c1ccc(S(=O)(=O)N2CCCC2)cc1)c1nc2c(F)cc(F)cc2s1", "outcome": "inactive"}, {"smiles": "CCC1CCCCN1CCN1C(=O)C2C(C(=O)Nc3ccc(OC)cc3)C3C=CC2(O3)C1C(=O)NC1CCCCC1", "note": "(stereo not drawn)", "outcome": "inactive"}, {"smiles": "Cc1cc(Nc2ccc(C)c(C)c2)c2ccccc2n1", "outcome": "inactive"}, {"smiles": "CCCc1nc2ccccc2n1Cc1ccccc1OC", "outcome": "inactive"}, {"smiles": "CCCCOc1ccc(Nc2cc(Cl)ccc2C(=O)O)cn1", "outcome": "inactive"}, {"smiles": "N#Cc1c(N)sc2c1CCCCCC2", "outcome": "inactive"}, {"smiles": "Cc1cc(OCc2cc(C(=O)NCCN3CCCCC3CO)no2)cc(C)c1Cl", "note": "(stereo not drawn)", "outcome": "inactive"}, {"smiles": "Cc1cccc(C)c1-n1cccc1/C=C1\\SC(=S)N(c2cccc(C(=O)O)c2)C1=O", "outcome": "inactive"}, {"smiles": "Clc1ccc(COc2ccccc2CNCc2cccnc2)cc1", "outcome": "inactive"}, {"smiles": "C=CCOc1ccc(C2CC(C)=NN2c2ccccc2)cc1", "note": "(stereo not drawn)", "outcome": "inactive"}, {"smiles": "CCCCN=C(Nc1ccc(Cl)cc1)c1cccnc1", "outcome": "inactive"}, {"smiles": "OCc1ccccc1CNCc1ccccc1", "outcome": "inactive"}, {"smiles": "Cc1ccc(Nc2cc(C)nc3ccc(C)cc23)cc1", "outcome": "inactive"}, {"smiles": "C=CCSc1nnc2n(-c3ccccc3OC)c(=O)c3c4c(sc3n12)CCC4", "outcome": "inactive"}, {"smiles": "Cc1ccc(NC(=O)CN2CCc3ccccc3C2)cc1F", "outcome": "inactive"}, {"smiles": "c1ccc(CN2CCN(Cc3c[nH]c4ccccc34)CC2)cc1", "outcome": "inactive"}, {"smiles": "OCCNc1nc2ccccc2n1CCN1CCCCC1", "outcome": "inactive"}, {"smiles": "COc1ccc(NC(=O)c2c[nH]n3c(=O)cc(C4CCN(C(=O)OC(C)(C)C)CC4)nc23)cc1Cl", "outcome": "inactive"}, {"smiles": "CC1CCCN1CC#CC(O)(c1ccccc1)c1ccccc1", "note": "(stereo not drawn)", "outcome": "inactive"}, {"smiles": "CCOC(=O)c1c(N)sc(C(O)(C(F)(F)F)C(F)(F)F)c1-c1ccccc1", "outcome": "inactive"}, {"smiles": "CCCCN(Cc1ccccc1)C(=O)C1CCN(Cc2sccc2C)CC1", "outcome": "inactive"}, {"smiles": "CCc1ccc2nc3nc(C)cc(C)c3c(N)c2c1", "outcome": "inactive"}, {"smiles": "Cc1ccc(C)c(S(=O)(=O)/N=C2\\C=C(NS(=O)(=O)c3ccccc3)C(=O)c3ccccc32)c1", "outcome": "inactive"}, {"smiles": "Cc1ccn2c(-c3csc(NCc4ccco4)n3)c(C)nc2c1", "outcome": "inactive"}, {"smiles": "CCCCC(=O)N(c1ccc(C(=O)O)cc1)c1nc(-c2ccc(Cl)cc2)c(CC)s1", "outcome": "inactive"}, {"smiles": "CC(=O)c1ccc2c(c1)N(C)c1ccccc1S2", "outcome": "inactive"}, {"smiles": "Cc1ccc2c(c1)N(C(=O)CCC(=O)Nc1ccccc1Br)CC(C)O2", "note": "(stereo not drawn)", "outcome": "inactive"}, {"smiles": "OCC1(CCCc2ccccc2)CCN(Cc2cc(F)ccc2F)CC1", "outcome": "inactive"}, {"smiles": "CC(C)c1ccc(S(=O)(=O)/N=C2\\C=C(NS(=O)(=O)c3ccccc3)C(=O)c3ccccc32)cc1", "outcome": "inactive"}, {"smiles": "Cc1cc(NCc2ccccc2)nc(N2CCOCC2)n1", "outcome": "inactive"}, {"smiles": "CCOc1ccc(NC(=O)c2c[nH]n3c(=O)cc(C4CCN(C(=O)OC(C)(C)C)CC4)nc23)cc1", "outcome": "inactive"}, {"smiles": "COCCn1c(SCc2cc(C(C)=O)ccc2OC)nc2cc(Cl)ccc2c1=O", "outcome": "inactive"}, {"smiles": "CCc1cc(C(c2cccc(OC)c2)N2CCOCC2)c(NC(=O)c2ccccc2)s1", "note": "(stereo not drawn)", "outcome": "inactive"}, {"smiles": "CC(=O)Nc1ccc(S(=O)(=O)NC2=C(N3CCN(Cc4ccccc4)CC3)C(=O)c3ccccc3C2=O)cc1", "outcome": "inactive"}, {"smiles": "COc1ccc(C2=NN(C(=O)c3ccccc3)C(c3ccc(OC)c(OC)c3)C2)c(O)c1", "note": "(stereo not drawn)", "outcome": "inactive"}, {"smiles": "COc1cccc(CNC(=O)CCC2CCCN(Cc3cc(Cl)ccc3O)C2)c1", "note": "(stereo not drawn)", "outcome": "inactive"}, {"smiles": "Cc1c(CN2CCC(n3nccc3NC(=O)CCc3ccccc3)CC2)cnn1C", "outcome": "inactive"}, {"smiles": "CCOC(=O)C(C)Sc1nc2c(c(=O)[nH]c(=O)n2C)n1Cc1ccc(Cl)cc1", "note": "(stereo not drawn)", "outcome": "inactive"}]}, {"assay": "calcium flux enhancement in mu-opioid HEK293 cells, confirmation, counter-screen for TRPC4 allosteric potentiator project, cell-based, HEK293 mu-opioid receptor line (AID 449724;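 active = calcium signal rise more than 3 SD above the low-dose agonist control mean, in both duplicate plates and the primary screen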;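 note: HEK293 cells carrying mu-opioid receptor only with no TRPC4 channel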)", "settings": "Fluo-4 calcium flux, at 10 µM, compound added before EC20 DAMGO stimulus", "values": [{"smiles": "CC(C)C(NC(=O)c1ccc(C(C)(C)C)cc1)C(=O)NCC(c1ccccc1)N(C)C", "note": "(stereo not drawn)", "outcome": "inactive"}, {"smiles": "CN(C)CCCN(C(=O)c1ccc(S(=O)(=O)N2CCCC2)cc1)c1nc2c(F)cc(F)cc2s1", "outcome": "inactive"}, {"smiles": "CCC1CCCCN1CCN1C(=O)C2C(C(=O)Nc3ccc(OC)cc3)C3C=CC2(O3)C1C(=O)NC1CCCCC1", "note": "(stereo not drawn)", "outcome": "inactive"}, {"smiles": "Cc1cc(Nc2ccc(C)c(C)c2)c2ccccc2n1", "outcome": "inactive"}, {"smiles": "CCCc1nc2ccccc2n1Cc1ccccc1OC", "outcome": "inactive"}, {"smiles": "CCCCOc1ccc(Nc2cc(Cl)ccc2C(=O)O)cn1", "outcome": "inactive"}, {"smiles": "N#Cc1c(N)sc2c1CCCCCC2", "outcome": "inactive"}, {"smiles": "Cc1cc(OCc2cc(C(=O)NCCN3CCCCC3CO)no2)cc(C)c1Cl", "note": "(stereo not drawn)", "outcome": "inactive"}, {"smiles": "Cc1cccc(C)c1-n1cccc1/C=C1\\SC(=S)N(c2cccc(C(=O)O)c2)C1=O", "outcome": "inactive"}, {"smiles": "Clc1ccc(COc2ccccc2CNCc2cccnc2)cc1", "outcome": "inactive"}, {"smiles": "C=CCOc1ccc(C2CC(C)=NN2c2ccccc2)cc1", "note": "(stereo not drawn)", "outcome": "inactive"}, {"smiles": "CCCCN=C(Nc1ccc(Cl)cc1)c1cccnc1", "outcome": "inactive"}, {"smiles": "OCc1ccccc1CNCc1ccccc1", "outcome": "inactive"}, {"smiles": "Cc1ccc(Nc2cc(C)nc3ccc(C)cc23)cc1", "outcome": "inactive"}, {"smiles": "C=CCSc1nnc2n(-c3ccccc3OC)c(=O)c3c4c(sc3n12)CCC4", "outcome": "inactive"}, {"smiles": "Cc1ccc(NC(=O)CN2CCc3ccccc3C2)cc1F", "outcome": "inactive"}, {"smiles": "c1ccc(CN2CCN(Cc3c[nH]c4ccccc34)CC2)cc1", "outcome": "inactive"}, {"smiles": "OCCNc1nc2ccccc2n1CCN1CCCCC1", "outcome": "inactive"}, {"smiles": "COc1ccc(NC(=O)c2c[nH]n3c(=O)cc(C4CCN(C(=O)OC(C)(C)C)CC4)nc23)cc1Cl", "outcome": "inactive"}, {"smiles": "CC1CCCN1CC#CC(O)(c1ccccc1)c1ccccc1", "note": "(stereo not drawn)", "outcome": "inactive"}, {"smiles": "CCOC(=O)c1c(N)sc(C(O)(C(F)(F)F)C(F)(F)F)c1-c1ccccc1", "outcome": "inactive"}, {"smiles": "CCCCN(Cc1ccccc1)C(=O)C1CCN(Cc2sccc2C)CC1", "outcome": "inactive"}, {"smiles": "CCc1ccc2nc3nc(C)cc(C)c3c(N)c2c1", "outcome": "inactive"}, {"smiles": "Cc1ccc(C)c(S(=O)(=O)/N=C2\\C=C(NS(=O)(=O)c3ccccc3)C(=O)c3ccccc32)c1", "outcome": "inactive"}, {"smiles": "Cc1ccn2c(-c3csc(NCc4ccco4)n3)c(C)nc2c1", "outcome": "inactive"}, {"smiles": "CCCCC(=O)N(c1ccc(C(=O)O)cc1)c1nc(-c2ccc(Cl)cc2)c(CC)s1", "outcome": "inactive"}, {"smiles": "CC(=O)c1ccc2c(c1)N(C)c1ccccc1S2", "outcome": "inactive"}, {"smiles": "Cc1ccc2c(c1)N(C(=O)CCC(=O)Nc1ccccc1Br)CC(C)O2", "note": "(stereo not drawn)", "outcome": "inactive"}, {"smiles": "OCC1(CCCc2ccccc2)CCN(Cc2cc(F)ccc2F)CC1", "outcome": "inactive"}, {"smiles": "CC(C)c1ccc(S(=O)(=O)/N=C2\\C=C(NS(=O)(=O)c3ccccc3)C(=O)c3ccccc32)cc1", "outcome": "inactive"}, {"smiles": "Cc1cc(NCc2ccccc2)nc(N2CCOCC2)n1", "outcome": "inactive"}, {"smiles": "CCOc1ccc(NC(=O)c2c[nH]n3c(=O)cc(C4CCN(C(=O)OC(C)(C)C)CC4)nc23)cc1", "outcome": "inactive"}, {"smiles": "COCCn1c(SCc2cc(C(C)=O)ccc2OC)nc2cc(Cl)ccc2c1=O", "outcome": "inactive"}, {"smiles": "CCc1cc(C(c2cccc(OC)c2)N2CCOCC2)c(NC(=O)c2ccccc2)s1", "note": "(stereo not drawn)", "outcome": "inactive"}, {"smiles": "CC(=O)Nc1ccc(S(=O)(=O)NC2=C(N3CCN(Cc4ccccc4)CC3)C(=O)c3ccccc3C2=O)cc1", "outcome": "inactive"}, {"smiles": "COc1ccc(C2=NN(C(=O)c3ccccc3)C(c3ccc(OC)c(OC)c3)C2)c(O)c1", "note": "(stereo not drawn)", "outcome": "inactive"}, {"smiles": "COc1cccc(CNC(=O)CCC2CCCN(Cc3cc(Cl)ccc3O)C2)c1", "note": "(stereo not drawn)", "outcome": "inactive"}, {"smiles": "Cc1c(CN2CCC(n3nccc3NC(=O)CCc3ccccc3)CC2)cnn1C", "outcome": "inactive"}, {"smiles": "CCOC(=O)C(C)Sc1nc2c(c(=O)[nH]c(=O)n2C)n1Cc1ccc(Cl)cc1", "note": "(stereo not drawn)", "outcome": "inactive"}]}]}
